Measured values published in PubChem BioAssay.
“And” between values parts separate entries of the source, which are not always exact repeats. Equal entries are not always repeated. The source made the active and inactive calls.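 The calls were made as follows, unless noted: active = compounds whose cell count with miR-34 switched on is under 0.7 times the count with it off; inactive = the rest.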

Assays:
[1] = hESC survival regulators, cell-based (AID 493140; call rule not given here;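 also: cells exposed to compounds for four days before counting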); conditions: human embryonic stem cell survival screen; stronger effect = higher value
[2] = liver-stage malaria parasite growth inhibition, primary screen, cell-based, HepG2, luciferase luminescence, HepG2 viability (AID 624349; in the data active = parasite load remaining mostly below about 12%, no sharp cut-off; inactive = mostly above about 10%;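 also: 100% = mean of DMSO negative control wells on the same plate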); conditions: P. berghei liver stage in HepG2, luciferase luminescence, concentration not given here; parasite load remaining: stronger effect = lower value; viability: measured here: HepG2 viability without parasites
[3] = stimulators of nuclear beta-catenin in C2C12, primary screen, imaging, WNT3A-conditioned medium, mouse C2C12, NPC library (AID 1117326; in the data active = nuclear beta-catenin stimulation mostly above about 4.2%, no sharp cut-off; inactive = mostly below about 10%); conditions: stronger effect = higher value
[4] = stimulators of insulin release from INS-1E, primary screen, cell-based, 5 mM glucose, NPC library (AID 1117329;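 active = compound raises insulin release from rat beta cells at 5 mM glucose, no numeric limit stated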); conditions: rat INS-1E insulin secretion, at 10 µM, stronger effect = higher value
[5] = growth inhibition of GSK3B-pretreated HCT116 cells – cell-based, CellTiter-Glo, 0.2 to 20 µM (AID 1117336;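 active = compounds lowering colon cancer cell viability after pretreatment blocking the GSK3B kinase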); conditions: HCT116 viability after GSK3B inhibitor, at 20 µM, stronger effect = higher value
[6] = inhibition of endothelial tube formation, primary screen, imaging, VEGF stimulated, CD31 staining, tube area, NPC library (AID 1117340;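 active = compound that reduces growth-factor-driven endothelial tube area in a mixed cell culture, no cutoff stated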); conditions: VEGF-stimulated ADSC/ECFC co-culture, at 10 µM, stronger effect = higher value
[7] = glucagon-like peptide 1 release enhancers, primary assay, NCI-H716 cell line, NPC library (AID 1117341;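 active = compound raises GLP1 secretion from the human gut endocrine cells, with no numeric limit stated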); conditions: NCI-H716 cells, at 10 µM, stronger effect = higher value
[8] = HCT116 colon cancer cell growth inhibition, primary screen, CellTiter-Glo luminescence, NPC library (AID 1117342;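 active = compounds that lower survival of HCT116 colon cancer cells in the luminescence readout, no numeric limit stated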); conditions: at 20 µM (top of the series)
[9] = CellTiter-Glo luminescent readout of SW480 viability loss, NPC library primary (AID 1117343;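 active = compounds that lower viability of the colon cancer cells in the luminescence readout, with no numeric limit stated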); conditions: CellTiter-Glo luminescence; at 20 µM (top of the series)
[10] = decreased DLD-1 cellular survival, CellTiter-Glo luminescent readout, NPC compound collection, primary HTS (AID 1117346;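 active = compounds that lower survival of DLD-1 colon cancer cells in the luminescence readout, no cutoff given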); conditions: DLD-1 viability, CellTiter-Glo luminescence; at 20 µM (top of the series)
[11] = differential killing of epithelial or mesenchymal cells, primary screen, imaging, PC-3E GFP, TEM4-18 mCherry, co-culture (AID 1345086;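 active = compounds killing one labelled cell type while sparing the other, by normalised counts and ratio limits, not self-fluorescent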;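 as to all read-outs here: cells exposed to compound for 72 h before imaging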;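 as to red/green cell ratio (normalised): normalised mesenchymal count divided by normalised epithelial count so high means epithelial killing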); conditions: imaging cell counts, at 1 µM; for red/green cell ratio (normalised): actives lie on both sides
[12] = sensitizers of A549 cells to miR-34 induction, primary screen, imaging, A549 dox-inducible miR-34, nuclei and caspase counts (AID 1347080); conditions: A549 miR-34 inducible, Hoechst nuclei count, 48 h
[13] = survival rescue of mitochondrial mutant cells in low glucose, primary screen, MELAS cybrids, Rieske KO mouse fibroblasts, CellTiter-Glo (AID 1508586;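 active = mean z-score across replicates of 1.96 or higher in either the MELAS or the Rieske mutant cell line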;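 also: z relative to plate mean and SD of compound and empty wells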)
[14] = biological target: NAD(+) hydrolase SARM1 (Homo sapiens) (UniProt Q6SZW1); test: SARM1 TIR NADase inhibitors, cell lysate, NAD-Glo luminescence (AID 1508614;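 active = compound whose remaining NAD level is above about 45 nM, limit read from the data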;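 also: higher remaining NAD means stronger inhibition of SARM1 NADase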); conditions: SAM-TIR HEK293T lysate NADase, at 1 µM, stronger effect = higher value
Chain of NAD(+) hydrolase SARM1 (Homo sapiens) (Q6SZW1 whole entry, looked up): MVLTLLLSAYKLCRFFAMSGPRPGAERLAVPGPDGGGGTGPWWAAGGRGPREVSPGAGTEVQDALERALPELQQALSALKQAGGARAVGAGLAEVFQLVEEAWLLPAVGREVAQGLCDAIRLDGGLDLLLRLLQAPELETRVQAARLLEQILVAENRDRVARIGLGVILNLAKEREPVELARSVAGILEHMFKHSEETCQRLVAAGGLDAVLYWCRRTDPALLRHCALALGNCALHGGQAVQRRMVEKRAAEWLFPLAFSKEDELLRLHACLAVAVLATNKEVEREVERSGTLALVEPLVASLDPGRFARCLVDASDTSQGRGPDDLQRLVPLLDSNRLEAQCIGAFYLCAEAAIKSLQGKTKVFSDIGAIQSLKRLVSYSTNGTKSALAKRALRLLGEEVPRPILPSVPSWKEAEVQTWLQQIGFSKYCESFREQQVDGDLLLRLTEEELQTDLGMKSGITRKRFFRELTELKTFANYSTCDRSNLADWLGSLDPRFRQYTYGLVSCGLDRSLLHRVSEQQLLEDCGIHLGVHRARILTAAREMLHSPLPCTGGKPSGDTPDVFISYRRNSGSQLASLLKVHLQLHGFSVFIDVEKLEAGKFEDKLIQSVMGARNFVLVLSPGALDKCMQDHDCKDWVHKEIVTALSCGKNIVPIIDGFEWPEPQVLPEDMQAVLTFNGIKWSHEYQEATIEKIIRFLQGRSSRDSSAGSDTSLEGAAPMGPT

[15] = test system: Hepatitis C virus NS3 helicase; test: HCV NS3 helicase inhibitors, primary screen, biochemical, fluorescence polarization, LOPAC1280 library (AID 687035; in the data active = inhibition above about 37%); conditions: Purified HCV NS3 helicase, Cy5-dT15 ssDNA binding fluorescence polarization; stronger effect = higher value; concentration not given here
[16] = Cy5 fluorescence quenching or enhancement artefacts, artefact control for HCV NS3 helicase inhibitor project, biochemical, LOPAC1280 (AID 687037; call rule not given here); conditions: Cy5-DNA-NS3h complex fluorescence interference counterscreen
[17] = test system: Aerobactin synthetase IucA (Klebsiella pneumoniae, hypervirulent); test: IucA enzyme inhibition, biochemical, LOPAC library, absorbance readout (AID 1346212; call rule not given here;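 also: 100% = no compound wells and 0% = no enzyme wells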); conditions: IucA enzyme assay, absorbance (OD) readout; stronger effect = lower value;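 tested at 8 µM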
[18] = viability rescue of complex I mutant cybrids, primary screen, cell-based, galactose medium, ATP luminescence (AID 1645843;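 active = z-score of at least 1.8 in each of two replicates, scored against plate mean and spread of sample wells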;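 also: positive z means more ATP and so rescue of galactose-driven cybrid death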); conditions: complex I mutant cybrid cells, 72 h, stronger effect = higher value
[19] = measured here: epithelial PC-3E GFP cell survival
[20] = measured here: mesenchymal TEM4-18 mCherry cell survival
[21] = measured here: relative caspase fold change +Dox/-Dox
[22] = measured here: total cells with miR-34 induction, stronger effect = lower value
[23] = measured here: total cells without miR-34 induction
[24] = MELAS cybrid survival, CellTiter-Glo 48 h, stronger effect = higher value
[25] = Rieske KO mouse fibroblast survival, CellTiter-Glo 72 h

COc1ccc(CN2CCNCC2)c(OC)c1OC
survival [1]: 5.83 (inactive)
parasite load remaining [2]: 122% (inactive) and 71.5% (inactive)
viability [2]: 118% and 81.2%
nuclear beta-catenin stimulation ([3]; at 10 µM): 0.8% (inactive)
nuclear beta-catenin stimulation ([3]; stimulation, at 2 µM): 1.1%
insulin secretion stimulation [4]: -0.9% (inactive)
viability decrease [5]: 14.1% (inactive)
tube area decrease [6]: 8.8% (inactive)
GLP1 secretion stimulation [7]: 0% (inactive)
inhibition of viability [8]: 19.3% (inactive)
viability decrease (inhibition) [9]: -6.6% (inactive)
viability decrease (inhibition) [10]: 1.5% (inactive)
red/green cell ratio (normalised) [11]: 0.94 (inactive)
normalised cell number [11, 19]: 1.11
normalised cell number [11, 20]: 1.05
fold change ([12]; stronger effect = lower value): 0.892 (inactive)
fold change [12, 21]: 1.29
cell count [12, 22]: 9020
cell count [12, 23]: 10100
z-score [13, 24]: 0.315 (inactive)
z-score [13, 25]: 0.274
remaining NAD [14]: 10 nM (inactive)

Cc1cccc(C)c1NC(=O)CN1CCCC1=O
inhibition [15]: -5% (inactive)
fluorescence ratio (interference) [16]: 1 (inactive)
nuclear beta-catenin stimulation ([3]; at 10 µM): -1.9% (inactive)
nuclear beta-catenin stimulation ([3]; stimulation, at 2 µM): 0.9%
insulin secretion stimulation [4]: 1.6% (inactive)
viability decrease [5]: 0.1% (inactive)
tube area decrease [6]: -2.5% (inactive)
GLP1 secretion stimulation [7]: -2.4% (inactive)
inhibition of viability [8]: 0.2% (inactive)
viability decrease (inhibition) [9]: 0.5% (inactive)
viability decrease (inhibition) [10]: -10.5% (inactive)
remaining activity [17]: 106% (inactive)
fold change ([12]; stronger effect = lower value): 0.975 (inactive) and 0.928 (inactive)
fold change [12, 21]: 1.2 and 0.724
cell count [12, 22]: 10700 and 8710
cell count [12, 23]: 11000 and 9380
z-score [13, 24]: -0.209 (inactive)
z-score [13, 25]: 0.685
remaining NAD [14]: 10 nM (inactive)
z-score [18]: 0.43 (inactive)

O=[N+]([O-])c1ccc([As](=O)(O)O)cc1
nuclear beta-catenin stimulation ([3]; at 10 µM): 2.2% (inactive)
nuclear beta-catenin stimulation ([3]; stimulation, at 2 µM): 1%
insulin secretion stimulation [4]: -1.1% (inactive)
viability decrease [5]: -9.2% (inactive)
tube area decrease [6]: 3.2% (inactive)
GLP1 secretion stimulation [7]: -5.4% (inactive)
inhibition of viability [8]: -30.4% (inactive)
viability decrease (inhibition) [9]: 101% (active)
viability decrease (inhibition) [10]: -9.5% (inactive)
red/green cell ratio (normalised) [11]: 0.85 (inactive)
normalised cell number [11, 19]: 1.16
normalised cell number [11, 20]: 0.99
fold change ([12]; stronger effect = lower value): 0.887 (inactive)
fold change [12, 21]: 1.5
cell count [12, 22]: 8880
cell count [12, 23]: 10000
remaining NAD [14]: 10 nM (inactive)

N#CC(C#N)=Cc1ccc(O)c(O)c1
survival [1]: 57.1 (inactive)
inhibition [15]: 0% (inactive)
fluorescence ratio (interference) [16]: 1 (inactive)
nuclear beta-catenin stimulation ([3]; at 10 µM): 3.9% (inactive)
nuclear beta-catenin stimulation ([3]; stimulation, at 2 µM): 3.3%
insulin secretion stimulation [4]: 0.65% (inactive)
viability decrease [5]: 86.7% (active)
tube area decrease [6]: 17.4% (inactive)
GLP1 secretion stimulation [7]: -2.9% (inactive)
inhibition of viability [8]: 55.1% (active)
viability decrease (inhibition) [9]: 62.8% (active)
viability decrease (inhibition) [10]: 48.5% (inactive)
remaining activity [17]: 120% (inactive)
fold change ([12]; stronger effect = lower value): 1.02 (inactive) and 0.942 (inactive) and 0.96 (inactive)
fold change [12, 21]: 1.77 and 0.329 and 1.5
cell count [12, 22]: 8900 and 8210 and 9690
cell count [12, 23]: 8760 and 8720 and 10100
z-score [13, 24]: -0.508 (inactive)
z-score [13, 25]: -0.257
z-score [18]: -0.735 (inactive) and -0.66 (inactive)

COC[C@@H](NC(C)=O)C(=O)NCc1ccccc1
nuclear beta-catenin stimulation ([3]; at 10 µM): 0.6% (inactive)
nuclear beta-catenin stimulation ([3]; stimulation, at 2 µM): -0.7%
insulin secretion stimulation [4]: -0.4% (inactive)
viability decrease [5]: -7.9% (inactive)
tube area decrease [6]: -1.1% (inactive)
GLP1 secretion stimulation [7]: -0.8% (inactive)
inhibition of viability [8]: 1.2% (inactive)
viability decrease (inhibition) [9]: -1% (inactive)
viability decrease (inhibition) [10]: 9.6% (inactive)

CNCC(=O)c1ccc(O)c(O)c1
nuclear beta-catenin stimulation ([3]; at 10 µM): -2.8% (inactive)
nuclear beta-catenin stimulation ([3]; stimulation, at 2 µM): -1.5%
insulin secretion stimulation [4]: -0.7% (inactive)
viability decrease [5]: 44.4% (inactive)
tube area decrease [6]: -23.7% (inactive)
GLP1 secretion stimulation [7]: -4.7% (inactive)
inhibition of viability [8]: 20.7% (inactive)
viability decrease (inhibition) [9]: 24.3% (inactive)
viability decrease (inhibition) [10]: 19.2% (inactive)
red/green cell ratio (normalised) ([11]; counts scaled to control wells, 1 = unselective): 1.24 (inactive)
normalised cell number [11, 19]: 1.18
normalised cell number [11, 20]: 1.47
fold change ([12]; stronger effect = lower value): 0.925 (inactive) and 0.971 (inactive)
fold change [12, 21]: 0.648 and 0.466
cell count [12, 22]: 6760 and 7680
cell count [12, 23]: 7310 and 7920
z-score [13, 24]: -0.0398 (inactive)
z-score [13, 25]: -0.269
remaining NAD [14]: 10 nM (inactive)

COc1ccc(C(=O)c2c(C)n(CCN3CCOCC3)c3ccccc23)cc1
parasite load remaining [2]: 50.5% (inactive)
viability [2]: 159%
nuclear beta-catenin stimulation ([3]; at 10 µM): 1.2% (inactive)
nuclear beta-catenin stimulation ([3]; stimulation, at 2 µM): 0.9%
insulin secretion stimulation [4]: -0.5% (inactive)
viability decrease [5]: 75% (active)
tube area decrease [6]: 8.1% (inactive)
GLP1 secretion stimulation [7]: 1.7% (inactive)
inhibition of viability [8]: 54% (active)
viability decrease (inhibition) [9]: 65% (active)
viability decrease (inhibition) [10]: 39.5% (inactive)
fold change ([12]; stronger effect = lower value): 0.898 (inactive)
fold change [12, 21]: 1.25
cell count [12, 22]: 9440
cell count [12, 23]: 10500
z-score [13, 24]: 0.332 (inactive)
z-score [13, 25]: 0.082
z-score [18]: 0.375 (inactive)

CC(O)CN1CCN(CC(=O)[O-])CCN(CC(=O)[O-])CCN(CC(=O)[O-])CC1.[Gd+3] (configuration not stated)
nuclear beta-catenin stimulation ([3]; at 10 µM): -1.8% (inactive)
nuclear beta-catenin stimulation ([3]; stimulation, at 2 µM): -0.7%
insulin secretion stimulation [4]: 3.6% (inactive)
viability decrease [5]: 7.8% (inactive)
tube area decrease [6]: 9.4% (inactive)
GLP1 secretion stimulation [7]: -4.3% (inactive)
inhibition of viability [8]: 0.7% (inactive)
viability decrease (inhibition) [9]: -1.9% (inactive)
viability decrease (inhibition) [10]: -6.4% (inactive)
red/green cell ratio (normalised) [11]: 0.9 (inactive)
normalised cell number [11, 19]: 1.27
normalised cell number [11, 20]: 1.14
fold change ([12]; stronger effect = lower value): 0.973 (inactive)
fold change [12, 21]: 0.913
cell count [12, 22]: 8990
cell count [12, 23]: 9240
remaining NAD [14]: 10 nM (inactive)

CCCCc1ccc(C(=O)O)nc1
survival [1]: 6.17 (inactive)
parasite load remaining [2]: 113% (inactive) and 80.1% (inactive)
viability [2]: 102% and 74.9%
inhibition [15]: -3% (inactive)
fluorescence ratio (interference) [16]: 1.1 (inactive)
nuclear beta-catenin stimulation ([3]; at 10 µM): 0.7% (inactive)
nuclear beta-catenin stimulation ([3]; stimulation, at 2 µM): 2.6%
insulin secretion stimulation [4]: 0.5% (inactive)
viability decrease [5]: 9.1% (inactive)
tube area decrease [6]: -19.3% (inactive)
GLP1 secretion stimulation [7]: -1.2% (inactive)
inhibition of viability [8]: 25.9% (inactive)
viability decrease (inhibition) [9]: 82.1% (active)
viability decrease (inhibition) [10]: 3.1% (inactive)
remaining activity [17]: 102% (inactive)
fold change ([12]; stronger effect = lower value): 0.891 (inactive) and 0.841 (inactive)
fold change [12, 21]: 1.39 and 1.24
cell count [12, 22]: 9790 and 8980
cell count [12, 23]: 11000 and 10700
z-score [18]: 0.395 (inactive)
